Data: publication PMC9838217, “Structure of SALL4 zinc finger domain reveals link between AT-rich DNA binding and Okihiro syndrome”
Positions count from the first letter of the chain named.

Assays:
Assay in all cases: HT-SELEX; high values mean tight binding
Details in all cases: protein: recombinant; vector His6-GST; dsDNA, one strand shown
[1] = target: T1, SALL4 ZFC4 WT (HT-SELEX) (Mus musculus, UniProt Q8BX22 870-940)
T1 sequence: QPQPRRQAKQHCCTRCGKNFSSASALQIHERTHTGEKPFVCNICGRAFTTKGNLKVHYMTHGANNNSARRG
Summary of the method: (§1)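 Purified recombinant mouse SALL4 zinc finger cluster 4 (residues 870–940, 1 µg) and library DNA (1.5 µg first cycle, 200 ng later) were incubated for 10 min at room temperature in 100 µl of 10 mM Tris–HCl pH 7.5, 50 mM NaCl, poly(dI-dC) and DTT. After Ni2+ bead capture and up to 6 triplicate cycles of selection, DNA was MiSeq-sequenced and scanned for 6-mers. Binding signal is the fold change in each canonical k-mer's read fraction relative to the initial random library.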

[2] = target: T2, SALL4 ZFC4 R900W (HT-SELEX) (Mus musculus, UniProt Q8BX22 870-940, R900W)
T2 sequence: T1 sequence with R31W
Summary of the method: as §1

[3] = target: T3, SALL4 ZFC4 G921D (HT-SELEX) (Mus musculus, UniProt Q8BX22 870-940, G921D)
T3 sequence: T1 sequence with G52D
Summary of the method: as §1

Row | Sequence | binding signal [1] [fold-change vs cycle 0] | binding signal [2] [fold-change vs cycle 0] | binding signal [3] [fold-change vs cycle 0]
1 | AGCGTA | 0.55 ± 0.0304 | 0.623 ± 0.0245 | 0.723 ± 0.0232
2 | AGGGAG | 0.59 ± 0.0373 | 0.667 ± 0.0517 | 0.737 ± 0.0368
3 | AGAACA | 1.26 ± 0.0155 | 1.39 ± 0.0297 | 1.34 ± 0.0563
4 | GAAAGC | 0.586 ± 0.0266 | 0.698 ± 0.0129 | 0.775 ± 0.0469
5 | AGACGA | 0.675 ± 0.0154 | 0.786 ± 0.0316 | 0.86 ± 0.0237
6 | ATCTGG | 0.78 ± 0.0274 | 0.839 ± 0.0522 | 0.901 ± 0.0524
7 | AAGAAG | 1.4 ± 0.0333 | 1.63 ± 0.0977 | 1.45 ± 0.147
8 | TCTAAA | 1.79 ± 0.0986 | 1.85 ± 0.144 | 1.67 ± 0.161
9 | ACCAGT | 0.8 ± 0.0267 | 0.969 ± 0.0358 | 0.994 ± 0.0294
10 | CTGTTC | 0.771 ± 0.0432 | 0.893 ± 0.0123 | 0.959 ± 0.0166
11 | AGGGTA | 0.87 ± 0.0133 | 1 ± 0.0465 | 0.989 ± 0.0135
12 | AAGCAT | 1.23 ± 0.027 | 1.26 ± 0.0143 | 1.273 ± 0.011
13 | ATCTAA | 2.02 ± 0.105 | 2.01 ± 0.101 | 1.83 ± 0.191
14 | AAGTAC | 1.23 ± 0.0679 | 1.37 ± 0.0898 | 1.31 ± 0.0947
15 | TGAGAA | 1.37 ± 0.0413 | 1.49 ± 0.0497 | 1.38 ± 0.0987
16 | AAAGAA | 1.95 ± 0.101 | 2.12 ± 0.151 | 1.8 ± 0.181
17 | TGGAAA | 1.28 ± 0.069 | 1.27 ± 0.0696 | 1.23 ± 0.0625
18 | AAGGAC | 0.805 ± 0.0174 | 0.941 ± 0.0375 | 0.9757 ± 0.00429
19 | CTGCAA | 0.58 ± 0.0126 | 0.651 ± 0.015 | 0.729 ± 0.0483
20 | CTAGGC | 0.314 ± 0.00866 | 0.38 ± 0.00705 | 0.509 ± 0.0429

Row | Sequence | binding signal [1] [fold-change vs cycle 0] | binding signal [2] [fold-change vs cycle 0] | binding signal [3] [fold-change vs cycle 0]
21 | AGGAAC | 0.86 ± 0.0507 | 1.02 ± 0.0591 | 1.04 ± 0.0533
22 | ATATTC | 2.62 ± 0.255 | 1.95 ± 0.1 | 1.78 ± 0.19
23 | CGATAA | 1.17 ± 0.0894 | 1.19 ± 0.0909 | 1.15 ± 0.0473
24 | ACTTGG | 0.787 ± 0.0269 | 0.907 ± 0.0234 | 0.936 ± 0.0313
25 | AAATCA | 1.98 ± 0.081 | 1.8 ± 0.0687 | 1.7 ± 0.128
26 | CAAATC | 1.1 ± 0.0172 | 1.18 ± 0.0162 | 1.21 ± 0.0283
27 | AGAATC | 1.3 ± 0.1 | 1.47 ± 0.0816 | 1.41 ± 0.128
28 | GAGTCA | 0.822 ± 0.0312 | 0.955 ± 0.0308 | 0.993 ± 0.0145
29 | TACAGA | 1.3 ± 0.0338 | 1.38 ± 0.0448 | 1.33 ± 0.0789
30 | CTACTC | 0.863 ± 0.0395 | 0.998 ± 0.0566 | 0.992 ± 0.0109
31 | AATATA | 4.74 ± 0.532 | 2.49 ± 0.212 | 2.16 ± 0.28
32 | GGTCAA | 0.661 ± 0.0198 | 0.78 ± 0.0273 | 0.867 ± 0.0299
33 | CCGAAA | 0.495 ± 0.0231 | 0.559 ± 0.0265 | 0.66 ± 0.0717
34 | ACTATA | 2.18 ± 0.121 | 1.98 ± 0.101 | 1.76 ± 0.177
35 | GCATGA | 0.7 ± 0.0187 | 0.753 ± 0.0226 | 0.824 ± 0.0395
36 | GGGAGA | 0.48 ± 0.0185 | 0.566 ± 0.0484 | 0.638 ± 0.033
37 | TAGGCA | 0.578 ± 0.0216 | 0.648 ± 0.0255 | 0.751 ± 0.038
38 | CTATGA | 1.49 ± 0.114 | 1.43 ± 0.0544 | 1.42 ± 0.104
39 | ATATAA | 4.98 ± 0.592 | 2.65 ± 0.229 | 2.24 ± 0.302
40 | ACAGAT | 1.32 ± 0.0342 | 1.4 ± 0.028 | 1.37 ± 0.0364

Row | Sequence | binding signal [1] [fold-change vs cycle 0] | binding signal [2] [fold-change vs cycle 0] | binding signal [3] [fold-change vs cycle 0]
41 | AAATGA | 2.02 ± 0.088 | 1.91 ± 0.0687 | 1.75 ± 0.132
42 | AACGAA | 1.15 ± 0.0599 | 1.28 ± 0.0641 | 1.24 ± 0.054
43 | ACTCTC | 0.904 ± 0.0319 | 1.05 ± 0.0292 | 1.07 ± 0.0307
44 | AGTGTA | 1.32 ± 0.061 | 1.43 ± 0.0767 | 1.36 ± 0.1
45 | CATCAG | 0.861 ± 0.0198 | 0.967 ± 0.0193 | 0.996 ± 0.0231
46 | ACTCCG | 0.4 ± 0.00858 | 0.466 ± 0.0288 | 0.594 ± 0.0678
47 | CGTTTC | 0.628 ± 0.029 | 0.738 ± 0.0101 | 0.794 ± 0.021
48 | CTGGTA | 0.8022 ± 0.00263 | 0.908 ± 0.0333 | 0.954 ± 0.0144
49 | AAATGT | 1.68 ± 0.0685 | 1.7 ± 0.0668 | 1.58 ± 0.133
50 | ACAAAA | 1.6 ± 0.0623 | 1.61 ± 0.0945 | 1.5 ± 0.125
51 | AAAGCG | 0.393 ± 0.0227 | 0.489 ± 0.0338 | 0.601 ± 0.0731
52 | AGTCAA | 1.21 ± 0.0262 | 1.409 ± 0.0091 | 1.34 ± 0.0532
53 | ATTTCC | 1.33 ± 0.0842 | 1.28 ± 0.0652 | 1.25 ± 0.0764
54 | CTCCTC | 0.611 ± 0.00845 | 0.705 ± 0.0481 | 0.774 ± 0.0379
55 | CCATTC | 0.803 ± 0.0377 | 0.923 ± 0.0207 | 0.938 ± 0.0225
56 | AATGCG | 0.428 ± 0.0345 | 0.473 ± 0.0206 | 0.61 ± 0.0401
57 | CCACAC | 0.35 ± 0.0241 | 0.414 ± 0.0369 | 0.516 ± 0.0626
58 | CAAGGA | 0.866 ± 0.0298 | 1.02 ± 0.0119 | 1.01 ± 0.0394
59 | ATACAT | 2.32 ± 0.0956 | 2.02 ± 0.0564 | 1.83 ± 0.109
60 | AGAAAC | 1.21 ± 0.0656 | 1.36 ± 0.0395 | 1.31 ± 0.0847
